Test results: PubChem BioAssay AID493004 (Broad Institute, 2010)
Screen size: about 2,300 compounds; fewer than 10 were called active.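 How the source made its calls: active means Signal drops as the depositor expects, and the fitted half-maximal dose is no more than ten times the top valid tested dose; inconclusive means Poor fit, or a flat curve whose signal drops by 30% to 70%; inactive means the rest.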 These entries were drawn from the full list.

Assay: Mot1-301 yeast growth enhancement – whole organism, S. cerevisiae, ATP luminescence, cherry-picked samples, SUMO pathway inhibitor project, dose response (AID 493004);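 further: more negative values mean stronger growth rescue toward the control strain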
Details: S. cerevisiae Mot1-301 galactose growth, 24 h, -100 = growth of slx-deleted rescue strain; series mostly up to 42 µM

outcome, inactive:
COc1cc(C(=O)OCC(=O)NC(C)CCc2ccccc2)cc(OC)c1OC (stereo not given)
O=C(NCc1ccccc1Cl)C(=O)NCC1CCCN1S(=O)(=O)c1cccs1 (stereo not given)
COc1cccc(NC(=O)c2nn(C34CC5CC(CC(C5)C3)C4)cc2[N+](=O)[O-])c1
CC(C)n1c(O)c(N=Nc2ccccn2)c2ccccc21
CCCCC1=CC2=CC(=O)C(C)(OC(=O)CC)C(=O)C2=CN1CCCOC(C)C (stereo not given)
Cc1ccc(Nc2cc(C)nc3c(C)ccc([N+](=O)[O-])c23)cc1
CCC1(CC)NC(=O)N(CC(=O)OCC(=O)NC(=O)c2ccccc2)C1=O
CCN1CCCC1CNC(=O)Cn1cnc2ccc(S(=O)(=O)N3CCC(C)CC3)cc2c1=O (stereo not given)
CN(C)/C(CN1CCCCC1)=C1\N=C(c2ccccc2)OC1=O
COC(=O)c1sccc1NC(=O)CC1C(=O)NCCN1C(=O)Nc1ccc(F)cc1F (stereo not given)
COc1cc(NC(=O)C2=CC(c3ccco3)=NS(=O)(=O)N2C)cc(OC)c1OC
CN(C)C(=O)c1coc2nc3ccccc3nc12
O=C(Nc1nccs1)C1CCN(S(=O)(=O)c2ccc(Cl)c(C(F)(F)F)c2)CC1
Cc1cccc(-[n+]2c(-c3cccc(Br)c3)[nH]c3nc4ccccc4nc32)c1
COCCCN1C(=O)c2ccc(C(=O)Nc3ccc(OC)cc3OC)cc2C1=O
COc1ccc(/C=C(\C#N)C(=O)NCCCn2ccnc2)cc1
Cn1c(C(=O)NCCc2ccsc2)cc2c(=O)n(C)c3ccccc3c21
CN(NC(=O)c1ccccc1F)c1nc(C(F)(F)F)nc2ccccc12
Cc1cc(C)c2c(Cn3ccnc3)cc(=O)oc2c1
COc1ccc(-c2cn(-c3ccc(C)cc3)c(=O)n2CC(=O)Nc2ccc(OC)c(OC)c2)cc1
O=C1CCC(=O)N1CCOP1(=O)COc2ccccc2OC1
CCOc1ccc(C(C(=O)NC2CCCC2)N(C(=O)c2snc(C(N)=O)c2N)C2CCCC2)cc1 (stereo not given)
Cc1ccc(O)c(CNc2nc3ccccc3n2C)c1
NC(=O)c1cc(S(=O)(=O)N2CCCC2)ccc1OCc1ccc(F)cc1
COc1ccccc1CSc1ncc(-c2ccc([N+](=O)[O-])cc2)[nH]1
O=C(CP(=O)(c1ccccc1)c1ccccc1)N1CCOCC1
N#CC1=C(N)Oc2n[nH]c(CSc3ccccc3)c2C12C(=O)Nc1ccccc12 (stereo not given)
COc1ccc(OC)c2c(N)c(C#N)c(C(F)(F)C(F)(F)F)nc12
COCCNC(=O)C(c1ccc(C)cc1)N(C(=O)CCC(=O)Nc1ccccn1)c1cccc(C)c1 (stereo not given)
CC(C)c1cc(C(=O)N/N=C/C(Br)=C/c2ccccc2)n[nH]1
CCCc1cc(=S)n2c([nH]c3ccccc32)c1C#N
CCOc1ccc(Cn2c(SCCCCC#N)nc3c2c(=O)n(C)c(=O)n3C)cc1OCC
COc1cccc(-n2c(SCC(=O)NC3CCCCC3)nc3n[nH]c(C)c3c2=N)c1
Cc1ccc(C)c(S(=O)(=O)n2cnc3ccccc32)c1
COc1ccc(C(=O)OCC(=O)c2ccc(C)c(S(=O)(=O)N3CCOCC3)c2)cc1OC
Cc1cccc(N(C(=O)c2ccc(CN3CCOCC3)o2)C(C(=O)NC2CCCCC2)c2ccc(F)cc2)c1 (stereo not given)
O=C(NC1CCCCC1)c1ccc2c(=O)n(CC3CCCO3)c(=O)[nH]c2c1 (stereo not given)
CCOCCCNCc1ccc(OCc2ccc(F)cc2)c(OC)c1
COc1cccc(CN(C)CC2CCCN(CCc3ccc(Cl)cc3)C2)c1OC (stereo not given)
COc1cccc(OC)c1C(=O)Nc1ccc2c(c1)n(C)c(=O)n2C
COC(=O)/C=C\C(=O)Nc1cccc([N+](=O)[O-])c1
CC(C)Cc1nc(N2CCOCC2)c(C#N)c2c1CCC2
COc1ccc(-c2[nH]nc3c2C(c2ccncc2)C(C#N)=C(N)O3)cc1 (stereo not given)
COc1cc(CN2CCNC(=O)C2CC(=O)NCCc2ncccc2C)cc(OC)c1 (stereo not given)
CC(C)CCNC(=O)Cn1c(=O)oc2cc(S(=O)(=O)N3CC(C)CC(C)C3)ccc21 (stereo not given)
CCc1cc2c(=O)c(-c3ccc(F)cc3)c(C(F)(F)F)oc2cc1OCC(=O)O
CCc1c(C)nc(N2CCN(Cc3ccccc3)CC2)[nH]c1=O
Cc1cc(C)c(OCC(=O)N/N=C/c2ccco2)c(C)c1
CC1=NC2(CCCc3c2no[n+]3[O-])N(O)C1(C)C (stereo not given)
CCCCC(=O)N/N=C(\C)CC(=O)Nc1cc(Cl)ccc1OC
CC(NC(=O)c1ccc(Cl)cc1)C(=O)N1CCCCC1 (stereo not given)
CCc1ccccc1NC1c2ccccc2C(=O)N1c1cccnc1 (stereo not given)
COc1ccccc1N1CCN(C(=O)C(=O)N/N=C/c2ccccc2F)CC1
N#CC1=C(N)OC2=C(C(=O)CCC2)C1C1CC=CCC1 (stereo not given)
Cc1cc(C)c2nc(-c3cccnc3)cc(C(=O)Nc3ccc(S(=O)(=O)Nc4onc(C)c4C)cc3)c2c1
CSc1nc2ccc(NC(=O)c3c(F)cccc3F)cc2s1
COc1ccccc1/C=C/C(=O)NC(=S)N1CCOCC1
CCCCNC(=O)c1ccccc1NC(=O)C1=C(C)OCCS1
C=CCC(NCCCO)c1cccc(OC)c1OC (stereo not given)
O=C(OC1CCOC1=O)c1cccc(S(=O)(=O)Nc2ccc(F)cc2)c1 (stereo not given)
CCOC(=O)C1(Cc2cccc(OC)c2)CCCN(S(=O)(=O)c2cccnc2)C1 (stereo not given)
Cc1ccc(S(=O)(=O)N2[C@@H](c3ccc(Br)cc3)C(C(=O)O)=C[C@H]2CC2CCCC2)cc1
CCN(CC)C(=O)CSC(Nc1cccc(F)c1)=C(C#N)C#N
Cc1ccc(NC(=O)Nc2cccc(C(F)(F)F)c2)nc1
O=C(NCC(=O)N(c1ccccc1)C(C(=O)NCC1CCCO1)c1ccccc1)c1cccs1 (stereo not given)
O=C(CSCc1ccc(Cl)cc1)N1CCCCC1
O=C1CC(c2ccccc2)C(=O)N1c1cccc(O)c1 (stereo not given)
Cc1nn(CCOc2ccccc2)c(=O)n1-c1ccccc1F
Oc1c(Cl)cc(Cl)c(Cl)c1Cc1c(O)c(Cl)cc(Cl)c1Cl
CC(Oc1ccccc1[N+](=O)[O-])C(=O)N/N=C/c1ccoc1 (stereo not given)
